Compound activity from PubChem BioAssay.
Hsp90 Hop PPI: changes Hsp90-Hop TPR2A binding signal, up or down | AlphaScreen TPR2A-His6 binding biotin-Hsp90 C-terminal peptide | Potency, µM (titrated, usually from 57 µM), inactives show at the highest dose activity change, negative = inhibition | hit rate 0.44% among 71,000; active means well fitted curve in either direction with a large enough effect; inconclusive means small, poorly fitted or top-dose-only effect, or another doubt; further: potency means the concentration at half of the fitted maximal effect; on the % scale 0 is the no-effect control and ±100 the full control effect
Tau fil binding: binders of human tau filaments; AID 596; recombinant tau filaments, thioflavin S fluorescence, 15 h; filaments grown with octadecylsulfate alongside compound; Potency, µM (titrated, usually from 57.1 µM), for inactives: at the top dose activity change, negative = inhibition; hit rate 2% among 71,000; P10636;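 further: potency means the concentration at half of the fitted maximal effect; on the % scale 0 is the no-effect control and ±100 the full control effect; actives lower thioflavin S fluorescence by blocking filaments or displacing dye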
Target sequence (P10636 whole entry, looked up): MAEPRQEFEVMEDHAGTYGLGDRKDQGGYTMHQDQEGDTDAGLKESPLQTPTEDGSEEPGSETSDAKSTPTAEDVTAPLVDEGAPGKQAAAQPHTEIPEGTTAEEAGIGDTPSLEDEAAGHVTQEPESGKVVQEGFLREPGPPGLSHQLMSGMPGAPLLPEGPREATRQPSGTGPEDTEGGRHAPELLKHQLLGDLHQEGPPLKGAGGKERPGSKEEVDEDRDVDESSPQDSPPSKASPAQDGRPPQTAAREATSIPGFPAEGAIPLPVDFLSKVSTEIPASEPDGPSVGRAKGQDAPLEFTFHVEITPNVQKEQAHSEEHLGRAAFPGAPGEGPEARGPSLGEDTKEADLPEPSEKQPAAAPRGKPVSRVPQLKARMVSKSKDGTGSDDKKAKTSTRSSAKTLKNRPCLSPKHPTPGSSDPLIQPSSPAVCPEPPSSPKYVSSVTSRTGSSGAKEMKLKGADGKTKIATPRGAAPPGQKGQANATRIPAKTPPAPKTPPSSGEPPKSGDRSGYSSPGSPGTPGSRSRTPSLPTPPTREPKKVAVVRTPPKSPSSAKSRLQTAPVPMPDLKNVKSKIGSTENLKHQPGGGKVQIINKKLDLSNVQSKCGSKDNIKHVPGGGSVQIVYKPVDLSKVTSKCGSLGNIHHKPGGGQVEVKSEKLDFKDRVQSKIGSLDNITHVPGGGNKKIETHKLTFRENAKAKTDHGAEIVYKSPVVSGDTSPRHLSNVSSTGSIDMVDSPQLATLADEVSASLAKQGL
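Assay mix: 1 uM His-tagged tau, 30 uM sodium octadecylsulfate, thioflavine S dye in HEPES/NaCl/DTT buffer. Compound is added prior to the inducer. Fluorescence after 15 h at 37 C.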
ALOX15 inhib: blocks human 15-lipoxygenase activity | purified 15hLO-1, xylenol orange hydroperoxide absorbance | Potency, µM (highest dose often 57.1 µM), inactives show top-dose activity change, negative = inhibition, usual class: inhibitors | hit rate 1.4% among 74,000 | AID 887 | P16050; further: potency means the concentration at half of the fitted maximal effect; on the % scale 0 is the no-effect control and ±100 the full control effect; nearly all actives have a fitted effect of over 55% in size
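Readout: Fe(III)-xylenol orange absorbance, 573-to-405 nm ratio as reaction progress. Enzyme 40 nM purified human 15hLO-1, substrate 50 uM arachidonic acid, 6 min RT after 15 min compound preincubation; Hepes pH 7.5 buffer with Triton X-100.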
ERK AVP inh: vasopressin-driven ERK pathway inhibition | hit rate 0.99% among 72,000 | HEK293-V1b, vasopressin-stimulated pERK AlphaScreen | Potency, µM (top dose mostly 57.5 µM), without a hit: at the highest dose activity, negative = inhibition, most hits filed as inhibitors; further: potency means the concentration at half of the fitted maximal effect; on the % scale 0 is the no-effect control and ±100 the full control effect; nearly all actives have a fitted effect of over 55% in size
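HEK293 cells stably expressing V1b receptor, preincubated 30 min at 37 °C with compound, then stimulated 5 min with 25 nM vasopressin. Phospho-ERK by AlphaScreen SureFire after 5 h RT; normalized to DMSO and vasopressin; AC50 by Hill fit.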
Pol III holo inh: inhibitors of bacterial DNA polymerase III holoenzyme. reconstituted DNA polymerase III holoenzyme replication, biochemical. Potency, µM (top dose mostly 57.1 µM), for inactives: at the top dose activity change, negative = inhibition. hit rate 0.25% among 71,000; further: potency means the concentration at half of the fitted maximal effect; on the % scale 0 is the no-effect control and ±100 the full control effect
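Reconstituted *E. coli* holoenzyme (0.35 nM Pol III, 1 nM beta, 154 nM SSB, 2 nM primase) was preincubated with compound for 15 min at RT. Synthesis on 1.4 nM ssM13Gori ran 35 min, then was stopped with PicoGreen/EDTA and read as dsDNA fluorescence.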
TsaE inh: YjeE (TsaE) inhibition, E. coli. P0AF67. purified YjeE enzyme, qHTS inhibition assay. Potency, µM. hit rate 0.05% among 71,000
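Purified YjeE (10 uM) with BODIPY Texas Red-labeled ADP probe (2 uM); compounds pin-transferred, 15 min at room temperature. Binding inhibition read as decreased fluorescence polarization; ADP titration as control.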
Starred values were filed as active, the others as inactive; i = inactive; ? = inconclusive; / = not tested or not shown; ! = a repeat was not active; [ ] = another dose, or the depositor's remark. Hits are enriched below; roughly 4.2% of the tested compounds scored in any of these assays. Unless noted, the call rests on the fitted dose curve; in most records, active means well fitted curve in the direction sought with a large enough effect; inconclusive means small, poorly fitted or top-dose-only effect, or another doubt; inactive means no such curve, though single readings can be large; an effect the other way counts as inactive or inconclusive.

SMILES	Hsp90 Hop PPI	Tau fil binding	ALOX15 inhib	ERK AVP inh	Pol III holo inh	TsaE inh
Fc1cc2nc(-c3ccncc3)[nH]c2cc1F	-1%	1%	-3%	2%	-10%	i
COc1cccc(-c2cc(=O)c3cc(O)ccc3o2)c1	-1%	32µM*	6%[25.6 µM]	?	-14%	i
O=C(Nc1ccccc1N1CCOCC1)c1ccc(Br)o1	-2%	1%	3%	-4%	-1%	i
O=C(CSc1nc2ccccc2[nH]1)Nc1ccc2c(c1)OCCO2	1%	-1%	0%	32µM*	-11%	i
Cc1ccccc1Cn1ccc(NC(=O)CCSc2nc(-c3ccco3)cc(C(F)(F)F)n2)n1	7%	-11%	-24%	28%	-2%	i
COc1cccc(C(=O)NCC(c2cccnc2)N2CCN(c3ccccc3OC)CC2)c1 (stereo not drawn)	-9%	121%	13µM*	/	-3%	i
COc1ccc(CN2C(=O)c3cccnc3C2Nc2cc(Cl)ccc2OC)cc1 (stereo not drawn)	-13%	-5%	16µM*	-11%	-2%	i
CCCOc1ccccc1-c1nc2n[nH]nc2c(=O)[nH]1	-2%	?	16µM*!	-17%	-1%	i
CN(C)S(=O)(=O)Nc1ccc2c(c1)OCO2	0%	3%	3%	3%	0%	i
O=C(N/N=C/c1ccccc1O)c1cc(-c2ccccc2)n[nH]1	/	/	-9%	/	/	/
COCCCn1c(=N)c(C(=O)NCC2CCCO2)cc2c(=O)n3ccccc3nc21 (stereo not drawn)	-10%	44%	25µM*	-2%	-10%	i
c1ccc(-c2cc3c(N4CCOCC4)ncnc3s2)cc1	1%	?	-12%	20µM*	-3%	i
c1ccc(-c2csc3ncn4cnnc4c23)cc1	-9%	56%	13%	6.3µM*	1%	i
O=C(O)c1cc(O)c2c(c1)[C@H]([C@H]1c3cc(C(=O)O)cc(O)c3C(=O)c3c(O[C@@H]4OC(CO)C(O)C(O)C4O)cccc31)c1cccc(O[C@@H]3OC(CO)C(O)C(O)C3O)c1C2=O (stereo partly drawn)	/	/	13µM*	?	/	/
Cc1ccccc1-c1ccc2ncnc(-n3ccnc3)c2c1	-8%	141%	?	5%	-12%	i
Cc1cccc(C)c1NC(=O)C[N+](C)(C)C	-6%	39%	-10%[25.6 µM]	-6%	-4%	i
Cc1ccc(Cl)cc1N1CCN(C(=O)CCS(=O)(=O)c2cccc3nonc23)CC1	-3%	13µM*	-25%	29%	-1%	i
CCOc1ccc(CCNC(=O)C2CCN(S(=O)(=O)N3CCOCC3)CC2)cc1OCC	1%	-2%	3%	-1%	-1%	i
c1coc(-c2nc(-c3ccco3)c(-c3ccco3)nc2-c2ccco2)c1	?	?	2µM*	-17%	1.6µM*	i
CCCn1c(NC(=O)c2ccc(Cl)c(S(=O)(=O)N3CCCC3)c2)nc2ccccc21	3%	34%	14%	3.2µM*	1%	i
CCN(CCNS(=O)(=O)c1ccc2c(c1)oc(=O)n2C)c1ccccc1	0%	-21%	5%	-16%	-3%	i
Cc1cccc(OCC(=O)Nc2ccc(N3CCN(S(C)(=O)=O)CC3)cc2)c1	-3%	-8%	-12%	4%	-15%	i
CCCCOCCCn1c(-c2ccco2)nc2nc3ccccc3nc21	-2%	2µM*	?	-13%	8%	i
CCCc1ccc(Oc2cn[nH]c2-c2ccc(O)cc2O)cc1	-18%[11 µM]	0.79µM*	3.2µM*	?	-10%[11.4 µM]	i
CC(C)c1ccc(Cn2ccc3c4c(N)nc(NC5CC5)nc4ccc32)cc1	-14%	i	7.9µM*	-12%	-6%	i
SMILES	Hsp90 Hop PPI	Tau fil binding	ALOX15 inhib	ERK AVP inh	Pol III holo inh	TsaE inh
COc1ccccc1NC(=O)N1CCn2c(nc3ccccc32)C1	1%	5%	-3%	-18%	-11%	i
CN(C)c1ccc(NC(=O)Cn2ncn3c(cc4ccccc43)c2=O)cc1	-15%	13µM*	?	-15%	4%	i
CC(C)(Oc1ccc(Cl)cc1)C(=O)NCCCn1ccnc1	-2%	10%	19%	-8%	?	i
Cc1cc(NC(=O)COC(=O)c2ccc(S(=O)(=O)N3CCCc4ccccc43)cc2)no1	0%	-2%	-6%	-27%	2%	i
O=C(O)Cc1cc2ccccc2nc1C(=O)O	-4%	-6%	-12%[25.6 µM]	2%	-4%	i
COc1ccc(C(=O)CSc2cc(C)nc3nc(C)nn23)cc1OC	-3%	8%	6%	-21%	-2%	i
COc1ccc(OC)c(S(=O)(=O)NCc2ccccc2)c1	-2%	10%	9%	2%	1%	i
c1ccc(-c2nc(N3CCCCCC3)c3ccccc3n2)nc1	?	13µM*	25%	?	-14%	i
Cc1ccc(N(CC(=O)Nc2cccc(C)c2)S(=O)(=O)c2cccc3nonc23)cc1	-11%	16µM*	?	6%	0%	i
CCCC(=O)c1ccc(N2CCN(C(=O)c3ccccc3)CC2)c(F)c1	1%	61%	-4%	-29%	-6%	i
O=C(CN1C(=O)C2C3C=CC(C3)C2C1=O)NCCc1ccccc1 (stereo not drawn)	-2%	-2%	6%	17%	-1%	i
CC1CC(C(O)c2ccccn2)C(=O)C(C(O)c2ccccn2)C1 (stereo not drawn)	-23%	-5%	-1%	-3%	0%	i
O=[N+]([O-])c1cccc2c(Br)[nH]nc12	-3%	40µM*!	13µM*	?	-8%	i
CCOC(=O)C(C)Sc1ncnc2c1nnn2-c1ccc(F)cc1 (stereo not drawn)	/	/	-4%	/	/	/
COc1cc(CNc2ccc3[nH]c(=O)[nH]c3c2)cc(Cl)c1OCC(=O)NC(C)(C)C	-15%	10µM*	?	-19%	-8%	i
CC(C)CCOc1ccc(C(=O)CCNC(C)C(=O)O)cc1 (stereo not drawn)	-5%	16%	-5%	-7%	-10%	i
Cc1ccc(S(=O)(=O)N2CCCC2C(=O)Nc2ccc(O)cc2)cc1 (stereo not drawn)	2%	-4%	3%	-2%	-4%	i
CC(C)(c1cc(Br)c(O)c(Br)c1)c1cc(Br)c(O)c(Br)c1	?	?	2.5µM*	4%	5%	i
CN(C)c1nc(-c2cccnc2)nc2ccccc12	1%	5%	-4%	-18%	-10%	i
CC(C)c1ccc(-c2nnn(CCC(=O)O)n2)cc1	-2%	3%	1.6µM*	6%	-1%	i
COc1ccc(N=c2oc3c(OC)cccc3cc2C(=O)NCc2ccco2)cc1OC	-3%	1.3µM*	-1%	-1%	-4%	i
